Shiga inhibitor = Shiga toxin inhibition; 290,000 tested, 9.2% active; AID 2315; Vero cells, Shiga toxin protein synthesis inhibition reporter; inhibition, % at 38.7 µM; in the data active means inhibition mostly above about 28%, no sharp cut-off; inactive means mostly below about 43%
NS1 inh = inhibitors of influenza NS1 protein function | AID 2326 | 270,000 tested, 0.4% active | Potency, µM (highest dose often 46.1 µM); further: actives are rising curves; nearly all actives have a fitted effect of over 50% in size
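Read-out: OD600 growth recovery of NS1-expressing budding yeast. Cells grown overnight at 30C in -URA glucose medium, washed, resuspended and diluted 1:100 in 2% galactose assay medium, pH 6.0. Same strain lacking NS1 served as positive control.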
Pf growth 48h = inhibits P. falciparum growth in the first generation, 48 h | 310,000 tested, 5.9% active | Potency, µM (series often up to 28.7 µM), most hits filed as inhibitors | P. falciparum luciferase growth in erythrocytes, 48 h; active means well fitted inhibition curve with a large enough effect; inconclusive means small, poorly fitted or top-dose-only effect, or another doubt; inactive means no such curve, though single readings can be large or run the other way
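Compounds are pin-transferred into medium, infected erythrocytes (2% hematocrit, 0.1% parasitemia final) are added, and plates sit one parasite generation at 37 C in 5% CO2. Detection reagent is then added and luminescence measured.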
CHX counter = affects cycloheximide protein synthesis inhibition readout, counter-screen; cell reporter, cycloheximide protein synthesis inhibition counterscreen; max response, %; 300,000 tested, 12% active; in the data active means max response mostly above about 13%, no sharp cut-off; inactive means mostly below about 14%; further: read at 38.3 µM for the half of the compounds with a filed dose
SARS PLpro yeast = blocks SARS-CoV papain-like protease in a yeast assay; S. cerevisiae expressing SARS-CoV PLpro, growth rescue; Potency, µM (highest dose often 32.9 µM), most hits filed as activators; 330,000 tested, 0.19% active; further: nearly all actives have a fitted effect of over 55% in size
Pf growth 96h = inhibits malaria parasite growth, 96 h; P. falciparum luciferase reporter growth, 96 h; Potency, µM (series often up to 28.7 µM), hits mostly inhibitors; 320,000 tested, 6.9% active; AID 504834; active means well fitted inhibition curve with a large enough effect; inconclusive means small, poorly fitted or top-dose-only effect, or another doubt; inactive means no such curve, though single readings can be large or run the other way
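Plates of compound plus infected erythrocytes (2% hematocrit, 0.05% parasitemia final) incubate 96 hours, 37 C, 5% CO2. Detection reagent added; reduced luminescence from the parasites' luciferase reporter flags inhibition.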
Each line names hits and unclear results; the compound was inactive in the other large screens; ! = not active in a repeat. This is a sample that favours compounds with a hit; in the whole collection about 21% have one here. Unless noted, the call rests on the fitted dose curve.

Clc1cccc(Cl)c1/C=N\Nc1nccs1	Pf growth 48h inconclusive, Pf growth 96h 9.28µM
COc1ccc(CN(C)C(=O)c2ccc(Cl)c(S(=O)(=O)NCc3cccnc3)c2)cc1F	Pf growth 48h inconclusive (no result: Shiga inhibitor, NS1 inh, CHX counter)
CC1=CC(=O)CC(C)(C)[C@]1(O)/C=C\C(C)=C\C(=O)O	none (no result: Shiga inhibitor, Pf growth 48h, CHX counter, SARS PLpro yeast, Pf growth 96h)
C(=N\n1cnnc1)/c1cn(-c2cccs2)nc1-c1ccccc1	Shiga inhibitor 66, CHX counter 37
O=C(COC(=O)c1ccccn1)NC(=O)c1ccccc1	none (no result: Shiga inhibitor, NS1 inh, CHX counter)
O=C(CSc1nc2ccccc2[nH]1)N1CCCCC1	Shiga inhibitor 63.3, CHX counter 47.4
O=C(COC(=O)Cc1ccccc1F)Nc1ccc2c(c1)OCO2	Pf growth 48h inconclusive (no result: NS1 inh)
CN(C)C(CNC(=O)c1cccc(S(=O)(=O)N2CC3(C)CC2CC(C)(C)C3)c1)c1ccco1 (stereo not given)	Pf growth 48h inconclusive
CCCOc1ccc(C(=O)Nc2ccc(S(=O)(=O)N3C[C@@H]4C[C@@H](C3)c3cccc(=O)n3C4)cc2)cc1	Pf growth 48h 2.08µM, Pf growth 96h 4.65µM (no result: Shiga inhibitor, NS1 inh, CHX counter)
c1ccc(C(CCN2CC3CCC(CC3)C2)c2ccccc2)cc1	none (no result: Shiga inhibitor, Pf growth 48h, CHX counter, SARS PLpro yeast, Pf growth 96h)
C=CCN1N=C(/C=C/c2ccc(OC)cc2)CCC1=O	Shiga inhibitor 115, CHX counter 54
COc1ccc(N(C)C(=S)Nc2ccc3nc(C)c(C)nc3c2)cc1	Pf growth 96h 2.3µM (no result: SARS PLpro yeast)
CC(C(=O)c1c[nH]c2ccccc12)N1CCOCC1 (stereo not given)	none
CC(C)(C)c1cc(NC(=O)Nc2ccccc2OC(F)(F)F)no1	Pf growth 48h 12µM, Pf growth 96h inconclusive
COC(=O)[C@@H](N)Cc1ccc(O)c(O)c1	Pf growth 48h inconclusive, Pf growth 96h 9.53µM! (no result: Shiga inhibitor, CHX counter, SARS PLpro yeast)
Cc1cc(C)nc(NC(=O)CSc2nc3cc(Cl)ccc3s2)n1	none (no result: Pf growth 96h)
COc1cccc(OCC(=O)NNC(=O)C(=O)Nc2ccc(OC)cc2OC)c1	none
COc1ccccc1/C(C)=N/Oc1cc(N)cc([N+](=O)[O-])c1	none (no result: Shiga inhibitor, NS1 inh, CHX counter)
Fc1ccc(-c2nnc(SCc3cccnc3)o2)cc1	Shiga inhibitor 66.3, CHX counter 25.6
Cc1ccc(Nc2nc(CSc3nnc(-c4ccccc4C)n3C)cs2)cc1	Shiga inhibitor 79.7, CHX counter 45.1
Cc1ccc2oc(C(=O)NC3CCS(=O)(=O)C3)cc(=O)c2c1 (stereo not given)	Pf growth 96h inconclusive
CC(C)NS(=O)(=O)c1ccc(CCC(=O)Nc2ccc3c(c2)OCO3)cc1	Pf growth 96h inconclusive (no result: Pf growth 48h)
C=CCN1N=C(/C=C/c2ccc(C)cc2)CCC1=O	Shiga inhibitor 92, CHX counter 35 (no result: NS1 inh)
COc1ccc(-c2c(C)nn(-c3ccccc3)c2N)cc1	CHX counter 23.4 (no result: Pf growth 48h)
CC(=O)Nc1cccc(C(=O)/C=C/c2ccc(Br)cc2)c1	Pf growth 48h inconclusive
COc1ccc(NC(=O)c2cccc(S(=O)(=O)N3CCN(C)CC3)c2)c(OC)c1	Pf growth 48h inconclusive, Pf growth 96h inconclusive
Cc1ccc(N2CC(C(=O)Nc3cccnc3)CC2=O)cc1C (stereo not given)	none
O=c1c2oc3ccccc3c2[nH]c(=S)n1-c1ccc(F)cc1	Pf growth 96h 8.3µM (no result: NS1 inh)
O=C1CCC(C(=O)Nc2cccc(S(=O)(=O)N3CCOCC3)c2)N1 (stereo not given)	Pf growth 96h inconclusive (no result: NS1 inh)
O=C(Cc1cccc(C(F)(F)F)c1)NCC(=O)Nc1cc(Cl)ccc1Cl	none
Cc1cccc(CC(=O)c2c[nH]c3ccccc23)c1	Shiga inhibitor 51.2
O=C(Cn1cccc1C(=O)c1ccccc1)NCc1ccc2c(c1)OCO2	Shiga inhibitor 52.5, Pf growth 48h inconclusive, CHX counter 29.3
COCCNC(=O)C(c1ccc(F)cc1)N(C(=O)CCC(=O)Nc1ccccn1)c1ccc(C)cc1 (stereo not given)	Pf growth 96h 1.3µM
C[C@@]1(CO)[C@H](O)CC[C@@]2(C)[C@H]1CC[C@H]1C[C@@H]3C[C@@]12CC[C@]3(O)CO	Pf growth 48h 0.522µM, Pf growth 96h 0.586µM
Cc1cc(C)nc(NC(=O)CSc2nc3ccccc3s2)n1	Shiga inhibitor 83, CHX counter 33 (no result: Pf growth 48h)
COc1ccccc1N1CCN(C(=O)c2ccc3nc(-c4ccco4)c(-c4ccco4)nc3c2)CC1	NS1 inh 14µM, Pf growth 48h inconclusive (no result: Pf growth 96h)
Cc1noc(C)c1C(=O)OCC(=O)Nc1ccc(S(N)(=O)=O)cc1	none (no result: Shiga inhibitor, NS1 inh, CHX counter)
CN1C(=O)C(C)(C)c2cc(S(=O)(=O)N3CCN(c4ccccc4)CC3)ccc21	Pf growth 48h inconclusive, Pf growth 96h inconclusive
Cc1oc(-c2ccccc2Cl)nc1CN1CCCC1c1ccc(F)cc1 (stereo not given)	Pf growth 48h inconclusive, Pf growth 96h 6.6µM
COc1ccc(NC(=O)COC(=O)C2CC2)c(OC)c1	none (no result: Shiga inhibitor, NS1 inh, CHX counter)
CC(=O)Oc1ccc(C(=O)Nc2ccc(C3(C#N)CCCC3)cc2)cc1	CHX counter 12, Pf growth 96h inconclusive
CC(=O)N(C)c1ccc(NC(=S)NCC(C)C)cc1	CHX counter 15
Cc1c(Br)c([N+](=O)[O-])nn1CC(=O)Nc1sc2c(c1C(=O)OC(C)C)CCCC2	Shiga inhibitor 123, Pf growth 48h inconclusive
COC(=O)C1CCN(C(=O)C2CCC(=O)N(CCc3cccc(F)c3)C2)CC1 (stereo not given)	SARS PLpro yeast inconclusive, Pf growth 96h inconclusive
COc1ccc(S(=O)(=O)N2CCOCC2)cc1NC(=O)COC(=O)C1COc2ccccc2O1 (stereo not given)	none
Cc1cccn2c(=O)c3cc(C(=O)NCCN4CCOCC4)n(Cc4ccccc4)c3nc12	none
CCOP(=S)(OCC)O/N=C(\C#N)c1ccccc1Cl	none (no result: NS1 inh, Pf growth 48h, SARS PLpro yeast, Pf growth 96h)
CCCC(=O)c1c[nH]c(C(=O)N2CCOCC2)c1	none
COC(=O)c1cc(Nc2cc(C)c3ccc(O)cc3n2)cc(C(=O)OC)c1	Pf growth 48h inconclusive, Pf growth 96h inconclusive
O=C(Nc1ccc(NC(=O)c2ccc(Cl)c(S(=O)(=O)N3CCOCC3)c2)cc1)c1ccccc1	none
O=C(Nc1ccccc1N1CCOCC1)c1ccc(N2CCOCC2)c([N+](=O)[O-])c1	Pf growth 48h inconclusive, Pf growth 96h inconclusive (no result: NS1 inh)
COc1ccc(-c2nc(CN3CCCCC3c3cccnc3)c(C)o2)c(F)c1 (stereo not given)	Pf growth 48h 9.3µM, Pf growth 96h inconclusive
Cc1cc(C)n(C(C)CNS(=O)(=O)c2ccc(Cl)cc2)n1 (stereo not given)	none
CC1=CC(C)(C)NC(=S)N1C(C)c1ccccc1 (stereo not given)	Pf growth 48h inconclusive
NC(=O)[C@@H]1CC2(CC(c3cccc(NC(=O)COc4ccc(Cl)cc4)c3)=NO2)CN1C(=O)COc1ccc(Cl)cc1 (stereo not given in full)	Pf growth 48h inconclusive, Pf growth 96h inconclusive
COc1ccc(-c2nc(-c3ccc(Br)cc3)no2)c(OC)c1	Shiga inhibitor 197, CHX counter 39, Pf growth 96h inconclusive (no result: SARS PLpro yeast)
CCOc1ccccc1-c1nc(-c2ccncc2)no1	Pf growth 48h inconclusive, Pf growth 96h inconclusive (no result: SARS PLpro yeast)
COc1ccc(S(=O)(=O)Nc2cc3c(C(C)=O)c(C)oc3c3ccccc23)cc1	Pf growth 96h inconclusive (no result: Pf growth 48h)
COc1ccc(NS(=O)(=O)c2ccc3c(c2)NC(=O)CC(=O)N3)cc1OC	none
COC(=O)c1cccc(NC(=S)NC(C)C)c1	none (no result: NS1 inh)
Cc1nn(C)cc1/C=N/NC(=S)Nc1ccccc1	Shiga inhibitor 174.8, CHX counter 71.1
